Experimental data: PubChem BioAssay AID1159580 (chemical genetic matrix, 2015)
“And” between values parts separate entries of the source, which are not always exact repeats. Equal values may be shown once. Among all 5,500 compounds or so, about 2,000 (36%) were called active. Not shown: some 18% with an inconclusive outcome. No stated cut-off is given here; in the data, active means normalized growth mostly below about 0.91 (no sharp cut-off); inconclusive means no clear call, values can overlap the other calls; inactive means mostly above about 0.92. The list shows a part of the results.

Test: chemical genetic growth profiling, strain panel (AID 1159580);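 further: tested at 20 µM; growth read once vehicle control cultures reached saturation at 30 °C; 1 = growth at the plate median or of vehicle wells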
Settings: S. cerevisiae deletion strains, growth OD

Measured: normalized growth

COc1cc(C)c(C(=O)Oc2cc(C)c(C(=O)O)c(O)c2C)c(OC)c1C
active: locus YDR392W, strain spt3, stronger effect = lower value 0.479 | locus YER155C, strain BEM2 (second series), stronger effect = lower value 0.708 | locus YHR079C, strain IRE1, stronger effect = lower value 0.845 | locus YJL129C, strain trk1, stronger effect = lower value 0.867 | locus YLR113W, strain HOG1, stronger effect = lower value 0.557 | locus YLR320W, strain mms22, stronger effect = lower value 0.859 | locus YMR205C, strain PFK2, stronger effect = lower value 0.852 | locus YNL071W, strain lat1, stronger effect = lower value 0.869 | locus YOR231W, strain MKK1, stronger effect = lower value 0.777
inactive: locus YAL021C, strain ccr4, stronger effect = lower value 1.01 | locus YAL026C, strain drs2, stronger effect = lower value 0.965 | locus YAL030W, strain snc1, stronger effect = lower value 0.994 | locus YBL061C, strain skt5, stronger effect = lower value 0.987 | locus YBR009C, strain hhf1, stronger effect = lower value 0.91 | locus YBR021W, strain FUR4, stronger effect = lower value 0.995 | locus YBR023C, strain chs3, stronger effect = lower value 0.983 | locus YBR171W, strain sec66, stronger effect = lower value 0.969 | locus YBR229C, strain ROT2, stronger effect = lower value 0.993 | locus YBR231C, strain swc5, stronger effect = lower value 0.98 | locus YBR279W, strain paf1, stronger effect = lower value 0.995 | locus YCL011C, strain gbp2, stronger effect = lower value 0.968 | locus YCL016C, strain dcc1, stronger effect = lower value 0.986 | locus YCL029C, strain bik1, stronger effect = lower value 1.02 | locus YCL061C, strain MRC1, stronger effect = lower value 0.974 | locus YCL069W, strain vba3, stronger effect = lower value 0.976 | locus YCR088W, strain abp1, stronger effect = lower value 0.994 | locus YDL005C, strain med2, stronger effect = lower value 0.992 | locus YDL035C, strain GPR1, stronger effect = lower value 0.991 | locus YDL040C, strain nat1, stronger effect = lower value 0.974 | locus YDL074C, strain BRE1, stronger effect = lower value 0.982 | locus YDL101C, strain DUN1, stronger effect = lower value 1.02 | locus YDL134C, strain PPH21, stronger effect = lower value 1.02 | locus YDL185W, strain tfp1, stronger effect = lower value 1.02 | locus YDL192W, strain arf1, stronger effect = lower value 1 | locus YDR001C, strain nth1, stronger effect = lower value 0.972 | locus YDR069C, strain doa4, stronger effect = lower value 0.993 | locus YDR101C, strain arx1, stronger effect = lower value 1.01 | locus YDR137W, strain rgp1, stronger effect = lower value 0.906 | locus YDR159W, strain sac3, stronger effect = lower value 0.89 | locus YDR162C, strain NBP2, stronger effect = lower value 0.98 | locus YDR195W, strain ref2 0.966 | locus YDR297W, strain sur2, stronger effect = lower value 0.988 | locus YDR318W, strain mcm21, stronger effect = lower value 1 | locus YDR334W, strain swr1, stronger effect = lower value 1 | locus YDR335W, strain msn5, stronger effect = lower value 0.993 | locus YDR388W, stronger effect = lower value 1.01 | locus YDR502C, strain sam2, stronger effect = lower value 1 | locus YEL003W, strain gim4, stronger effect = lower value 0.968 | locus YEL037C, strain rad23, stronger effect = lower value 0.982 | locus YEL061C, strain CIN8 (second series), stronger effect = lower value 0.982 | locus YEL061C, strain CIN8, stronger effect = lower value 1 | locus YER015W, strain faa2, stronger effect = lower value 0.99 | locus YER016W, strain bim1, stronger effect = lower value 0.984 | locus YER110C, stronger effect = lower value 1.02 | locus YER111C, strain swi4, stronger effect = lower value 0.97 | locus YER155C, strain BEM2, stronger effect = lower value 1 | locus YER167W, strain BCK2, stronger effect = lower value 0.999 | locus YFR010W, strain ubp6, stronger effect = lower value 0.991 | locus YGL078C, strain dbp3, stronger effect = lower value 0.986 | locus YGL086W, strain mad1, stronger effect = lower value 1.02 | locus YGL167C, strain pmr1, stronger effect = lower value 0.964 | locus YGL173C, strain kem1, stronger effect = lower value 0.975 | locus YGL227W, strain vid30, stronger effect = lower value 0.969 | locus YGL240W, strain doc1, stronger effect = lower value 0.941 | locus YGL248W, strain PDE1, stronger effect = lower value 1.01 | locus YGL253W, strain hxk2, stronger effect = lower value 0.949 | locus YGR078C, strain PAC10, stronger effect = lower value 0.992 | locus YGR135W, strain pre9, stronger effect = lower value 1 | locus YGR252W, strain gcn5, stronger effect = lower value 0.905 | locus YHR013C, strain ard1, stronger effect = lower value 0.887 | locus YHR027C, strain rpn1, stronger effect = lower value 1 | locus YHR030C, strain SLT2, stronger effect = lower value 1.02 and 0.932 | locus YHR079C, strain IRE1 (second series), stronger effect = lower value 1.02 | locus YHR094C, strain hxt1, stronger effect = lower value 1.01 | locus YHR129C, strain ARP1, stronger effect = lower value 1.01 | locus YHR142W, strain chs7, stronger effect = lower value 0.994 | locus YHR200W, strain rpn10, stronger effect = lower value 1 | locus YIL066C, strain RNR3, stronger effect = lower value 1 | locus YIL073C, strain SPO22, stronger effect = lower value 1.06 | locus YIL125W, strain kgd1, stronger effect = lower value 0.996 | locus YIR030C, strain dcg1, stronger effect = lower value 1.01 | locus YJL092W, strain hpr5, stronger effect = lower value 0.983 | locus YJL095W, strain BCK1 (second series), stronger effect = lower value 0.988 | locus YJL095W, strain BCK1, stronger effect = lower value 0.998 and 0.884 | locus YJL115W, strain asf1, stronger effect = lower value 0.991 | locus YJL134W, strain LCB3, stronger effect = lower value 1.01 | locus YJL154C, strain vps35, stronger effect = lower value 0.979 | locus YJL164C, strain tpk1, stronger effect = lower value 0.993 | locus YJL166W, strain qcr8, stronger effect = lower value 0.953 | locus YJL168C, strain set2, stronger effect = lower value 1 | locus YJL187C, strain SWE1 (second series), stronger effect = lower value 1.03 | locus YJL187C, strain SWE1, stronger effect = lower value 0.993 | locus YJR043C, strain POL32, stronger effect = lower value 0.998 | locus YJR066W, strain TOR1, stronger effect = lower value 0.975 | locus YJR075W, strain HOC1, stronger effect = lower value 1.01 | locus YKL009W, strain mrt4, stronger effect = lower value 0.992 | locus YKL068W, stronger effect = lower value 1 | locus YKL085W, strain MDH1 (second series), stronger effect = lower value 0.995 | locus YKL085W, strain MDH1, stronger effect = lower value 0.995 | locus YKL160W, strain elf1, stronger effect = lower value 0.991 | locus YKL190W, strain CNB1, stronger effect = lower value 1.01 | locus YKR001C, strain vps1, stronger effect = lower value 0.956 | locus YKR026C, strain gcn3, stronger effect = lower value 0.979 | locus YKR091W, strain srl3, stronger effect = lower value 0.981 | locus YLL001W, strain dnm1, stronger effect = lower value 1 | locus YLL026W, stronger effect = lower value 0.968 | locus YLL041C, strain sdh2, stronger effect = lower value 0.982 | locus YLR027C, strain aat2, stronger effect = lower value 0.991 | locus YLR039C, strain RIC1, stronger effect = lower value 1.03 | locus YLR058C, strain SHM2, stronger effect = lower value 1.01 | locus YLR102C, strain apc9, stronger effect = lower value 1.02 | locus YLR221C, strain rsa3, stronger effect = lower value 1.01 | locus YLR258W, strain gsy2, stronger effect = lower value 0.947 | locus YLR262C, strain YPT6 (second series), stronger effect = lower value 0.943 | locus YLR262C, strain YPT6, stronger effect = lower value 1.03 | locus YLR268W, strain sec22, stronger effect = lower value 1.03 | locus YLR330W, strain CHS5, stronger effect = lower value 1.01 | locus YLR342W, strain FKS1 (second series), stronger effect = lower value 0.985 | locus YLR342W, strain FKS1, stronger effect = lower value 0.978 | locus YLR357W, strain rsc2, stronger effect = lower value 0.94 | locus YLR370C, strain arc18, stronger effect = lower value 0.999 | locus YLR371W, strain rom2, stronger effect = lower value 1.02 | locus YLR384C, strain iki3, stronger effect = lower value 0.992 | locus YLR418C, strain cdc73, stronger effect = lower value 0.859 | locus YML016C, strain PPZ1, stronger effect = lower value 1.01 | locus YML032C, strain rad52, stronger effect = lower value 0.985 | locus YML120C, strain ndi1, stronger effect = lower value 0.971 | locus YML124C, strain tub3, stronger effect = lower value 1.01 | locus YMR058W, strain fet3, stronger effect = lower value 0.984 | locus YMR078C, strain ctf18, stronger effect = lower value 1 | locus YMR125W, strain sto1, stronger effect = lower value 0.912 | locus YMR129W, stronger effect = lower value 0.97 | locus YMR223W, strain ubp8, stronger effect = lower value 0.994 | locus YMR231W, strain pep5, stronger effect = lower value 0.988 | locus YMR307W, strain GAS1, stronger effect = lower value 0.978 | locus YNL067W, strain RPL9B, stronger effect = lower value 1.04 | locus YNL128W, strain TEP1, stronger effect = lower value 1.03 | locus YNL153C, strain GIM3, stronger effect = lower value 1.01 | locus YNL183C, strain NPR1, stronger effect = lower value 0.955 | locus YNL209W, strain ssb2, stronger effect = lower value 1 | locus YNL233W, strain BNI4, stronger effect = lower value 1 | locus YNL248C, strain rpa49, stronger effect = lower value 1.01 | locus YNL250W, strain rad50, stronger effect = lower value 1.03 | locus YNL271C, strain bni1, stronger effect = lower value 1.01 | locus YNL298W, strain CLA4, stronger effect = lower value 0.934 | locus YNL307C, strain MCK1, stronger effect = lower value 1 | locus YNL322C, strain KRE1 (second series), stronger effect = lower value 0.996 | locus YNL322C, strain KRE1, stronger effect = lower value 1 | locus YNR049C, strain mso1, stronger effect = lower value 0.978 | locus YNR052C, strain pop2, stronger effect = lower value 1 | locus YOL012C, strain htz1 1.06 | locus YOL147C, strain pex11, stronger effect = lower value 1.01 | locus YOR001W, strain rrp6, stronger effect = lower value 0.989 | locus YOR061W, strain CKA2, stronger effect = lower value 1.01 | locus YOR069W, strain VPS5, stronger effect = lower value 1.02 | locus YOR070C, strain gyp1, stronger effect = lower value 0.983 | locus YOR080W, strain dia2, stronger effect = lower value 0.997 | locus YOR083W, strain WHI5, stronger effect = lower value 1.03 | locus YOR106W, strain vam3, stronger effect = lower value 1 | locus YOR136W, strain idh2, stronger effect = lower value 1.02 | locus YOR144C, strain elg1, stronger effect = lower value 1.01 | locus YOR184W, strain ser1, stronger effect = lower value 0.986 | locus YOR265W, strain rbl2, stronger effect = lower value 0.992 | locus YOR270C, strain vph1, stronger effect = lower value 0.928 | locus YOR290C, strain snf2, stronger effect = lower value 0.931 | locus YOR316C, strain cot1, stronger effect = lower value 1.01 | locus YPL051W, strain arl3, stronger effect = lower value 1 | locus YPL055C, strain LGE1, stronger effect = lower value 1.01 | locus YPL078C, strain atp4, stronger effect = lower value 0.986 | locus YPL106C, strain sse1, stronger effect = lower value 0.974 | locus YPL240C, strain hsp82, stronger effect = lower value 0.979 | locus YPL241C, strain CIN2, stronger effect = lower value 0.995 | locus YPL256C, strain CLN2, stronger effect = lower value 0.917 | locus YPR119W, strain clb2, stronger effect = lower value 1.01 | locus YPR141C, strain kar3, stronger effect = lower value 1.03 | locus YPR163C, strain tif3, stronger effect = lower value 1.01 | locus YPR167C, strain met16, stronger effect = lower value 1.01 | strain wtn01, stronger effect = lower value 1.04
